Experimental findings from PubChem BioAssay AID2642 (Johns Hopkins Ion Channel Center, 2010) are described below.

The campaign covered roughly 310,000 compounds. About 3,900 (1.3%) were called active.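 Rule for the calls: active = compounds whose thallium flux B-score, printed positive for inhibition, exceeds three library SD while starting fluorescence stays within three; inactive = the rest.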 What follows is part of a selection rich in actives, with near analogues and random picks from the rest.

Potassium voltage-gated channel subfamily KQT member 1 (Homo sapiens), sequence (P51787 whole entry, looked up): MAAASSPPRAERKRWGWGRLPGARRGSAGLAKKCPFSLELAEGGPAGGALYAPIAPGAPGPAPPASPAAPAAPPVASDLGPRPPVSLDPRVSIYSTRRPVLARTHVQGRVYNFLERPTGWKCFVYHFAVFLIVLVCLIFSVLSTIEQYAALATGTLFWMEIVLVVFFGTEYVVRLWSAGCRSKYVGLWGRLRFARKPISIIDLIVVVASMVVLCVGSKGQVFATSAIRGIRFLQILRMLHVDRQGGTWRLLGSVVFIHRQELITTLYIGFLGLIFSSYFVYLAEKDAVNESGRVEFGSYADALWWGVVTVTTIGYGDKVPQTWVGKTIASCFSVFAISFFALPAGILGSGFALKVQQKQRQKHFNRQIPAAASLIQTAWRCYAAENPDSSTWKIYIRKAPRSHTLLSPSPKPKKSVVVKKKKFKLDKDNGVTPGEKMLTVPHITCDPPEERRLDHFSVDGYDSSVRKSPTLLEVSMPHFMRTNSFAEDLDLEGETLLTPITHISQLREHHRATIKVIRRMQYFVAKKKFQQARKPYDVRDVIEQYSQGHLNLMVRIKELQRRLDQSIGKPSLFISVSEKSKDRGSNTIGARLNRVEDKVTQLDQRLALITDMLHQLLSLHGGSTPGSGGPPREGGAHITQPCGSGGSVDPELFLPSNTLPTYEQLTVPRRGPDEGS

This experiment concerns the target Potassium voltage-gated channel subfamily KQT member 1 (Homo sapiens) (UniProt P51787). Nature of the experiment: KCNQ1 potassium current blockers – cell-based, thallium flux, high-throughput, primary screen (AID 2642).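 Note: channel opened by potassium depolarization with thallium stimulus after 20 min compound exposure.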 The following applies: CHO-K1 KCNQ1, FluxOR thallium flux fluorescence, at 10 µM; hits give high values.
For `CCCN1Cc2cccc(C(=O)NCc3ccccc3)c2C1=O`, the B-score was 8 (active).

Take `O=C(CCC1CCCCC1)Nc1cc(C(F)(F)F)ccc1N1CCOCC1`: the B-score result was “inactive”.

As to `CCN1CCN(C(=O)CN(C)S(=O)(=O)c2ccc3ccccc3c2)CC1`, the B-score result is “inactive”.

With `CC(C)c1ccccc1OCC(O)CN(CC(O)COc1cccc2ccccc12)C(C)C` (configuration not stated), the B-score was 6 (active).

Consider `CON(C)S(=O)(=O)c1ccc2c(c1)NC(=O)C1CCCN21` (configuration not stated), for which the B-score entry is “inactive”.

As to `Nc1nnnn1/N=C/c1cc([N+](=O)[O-])ccc1O`, the B-score entry is “inactive”.

As to `Cc1cc(/C=C2/SC(=O)N(CC(=O)N3CCCC3)C2=O)ccc1N1CCOCC1`, the B-score result was “inactive”.

For `O=C(c1ccccc1)N1N=C(c2ccccc2O)CC1c1ccc(Br)cc1` (configuration not stated), the B-score entry is “inactive”.

Consider `COc1ccc(Cc2nnc(SCC(=O)Nc3ccc(C)c(C)c3)o2)cc1OC`, for which the B-score entry is “inactive”.

`N#C/C(=C\c1ccc(N2CCOCC2)o1)C(=O)N1CCOCC1`: the B-score is 7 (active).

As for `COc1cccc(C(O)c2nc3ccccc3n2C)c1` (configuration not stated), the B-score result was “inactive”.

Turning to `COc1cccc(C2CC(c3ccccc3)=NN2S(=O)(=O)c2ccccc2)c1OC` (configuration not stated), the B-score result was “inactive”.

For `COc1ccc(CNC(=O)/C(C#N)=C/c2cccc(OC)c2OC)cc1`, the B-score entry is “inactive”.

Regarding `Cc1ccc(C)c(N2CCN(S(=O)(=O)c3c(C)[nH]c(C)c3C(=O)N3CCCC3)CC2)c1`, the B-score entry is “inactive”.

Consider `O=C(Nc1sc2c(c1C(=O)O)CCC2)c1ccccc1F`, for which the B-score result is “inactive”.

With `CS(=O)(=O)c1ccc(Cl)c(NC(=O)COC(=O)c2cccc(S(=O)(=O)N3CCCC3)c2)c1`, the B-score entry was “inactive”.

With `COCOc1cc(O)c(C(=O)/C=C/c2ccc(OCOC)c(OCOC)c2)c(OCOC)c1`, the B-score entry is “inactive”.

On to `CN1C2CCC1/C(=C\c1ccccc1Cl)C(=O)/C2=C\c1ccccc1Cl`, for which the B-score was 10 (active).

In the case of `COc1ccc(CCNCc2c(-c3ccccc3)n(C)c3ccccc23)cc1`, the B-score was 7 (active).

With `CN1CCN(C2=NCCO2)CC1`, the B-score entry was “inactive”.

On to `CCOC(=O)c1c(NC(=O)CCCN2CCOCC2)sc2c1CC(C)(C)OC2`, for which the B-score entry is “inactive”.

For `COc1ccc(C(CNC(=O)c2cccc(NS(=O)(=O)c3ccc(C)c(F)c3)c2)N2CCCC2)cc1` (configuration not stated), the B-score was 8 (active).

Turning to `CCc1ccc(NC(=O)NC(C)c2ccc3c(c2)OCO3)cc1` (configuration not stated), the B-score entry was “inactive”.

As for `S=C(NCc1ccc(Cl)cc1)NC12CC3CC(CC(C3)C1)C2`, the B-score is 11 (active).

As for `CS(=O)(=O)N1CCc2nc(-c3ccccc3)sc2C1`, the B-score entry was “inactive”.

On to `CCNS(=O)(=O)c1ccc(NC(=O)Nc2cccc(OC)c2)cc1`, for which the B-score entry is “inactive”.

Consider `Cc1ccccc1NC(=O)NCC1CCN(Cc2cccc(Cl)c2)CC1`, for which the B-score entry was “inactive”.

Regarding `Oc1c(Br)cccc1/C=N/Nc1c(F)c(F)c(F)c(F)c1F`, the B-score is 7 (active).

In the case of `CC(=O)Nc1ccc(N2C(=O)CCC2=O)cc1C`, the B-score entry was “inactive”.

Turning to `CNS(=O)(=O)c1ccc(N2CCCC2=O)c([N+](=O)[O-])c1`, the B-score result is “inactive”.

In the case of `COc1ccc(S(=O)(=O)N2CCCC2CNC(=O)C(=O)NC2CC2)cc1` (configuration not stated), the B-score entry is “inactive”.

With `COc1ccc(S(=O)(=O)N2CCN(C(=S)NCC3CCCO3)CC2)cc1OC` (configuration not stated), the B-score entry was “inactive”.

With `Cc1cccc(N2CCN(C(c3ccc(N(C)C)cc3)c3nnnn3C(C)(C)C)CC2)c1C` (configuration not stated), the B-score result is “inactive”.

For `Cc1cccc(NC(=S)NC23CN4CN(CN(C4)C2)C3)c1`, the B-score entry is “inactive”.

With `O=C(CCc1ccccc1)Nc1ncc([N+](=O)[O-])s1`, the B-score entry is “inactive”.

As to `Cc1oc2c(F)c(F)c(F)c(F)c2c1S(=O)(=O)Nc1cccc(C(F)(F)F)c1`, the B-score is 12 (active).

With `CSC1=N/C(=C\C=C\c2cccs2)C(=O)S1`, the B-score result was “inactive”.

Regarding `COC(=O)c1cccc(N(C(=O)CNC(=O)c2cccs2)C(C(=O)NCC2CCCO2)c2ccc(OC)c(OC)c2)c1` (configuration not stated), the B-score entry is “inactive”.

On to `Cc1cc(C)c(S(=O)(=O)N2CCCC2CNC(=O)c2ccc3c(c2)OCO3)c(C)c1` (configuration not stated), for which the B-score entry is “inactive”.

Regarding `COc1cccc(NC(C)=[N+](C)CCNS(=O)(=O)c2ccc(Cl)cc2)c1`, the B-score was 6 (active).

As for `CCC(C)N1C(=O)S/C(=C/c2ccc(Sc3nc4ccccc4[nH]3)o2)C1=O` (configuration not stated), the B-score was 13 (active).

On to `O=[N+]([O-])c1cccc(Nc2c3ccccc3nc3ccccc23)c1`, for which the B-score is 8 (active).

With `CN(C)c1ccc(/C=N\S(=O)(=O)c2ccccc2)cc1`, the B-score entry was “inactive”.

On to `CC(C)C[C@H](NC(=O)N1CCn2c1nc1ccccc12)C(=O)NC1CC1`, for which the B-score entry was “inactive”.

With `Oc1ccccc1N1CCN(c2ncnc3sc(-c4ccccc4)cc23)CC1`, the B-score entry was “inactive”.

For the compound `CN(CCOc1ccc(Br)cc1)CC(=O)Nc1cccc(S(=O)(=O)NC2=NCCC2)c1`, the B-score entry is “inactive”.

Turning to `CC1(C(=O)N/N=C/c2cc3c(cc2Br)OCO3)CC1(Br)Br` (configuration not stated), the B-score is 9 (active).

Regarding `COC(=O)CNC(=O)c1cc(-c2ccncc2)nc2ccccc12`, the B-score entry was “inactive”.

As to `O=C(COC(=O)c1cccs1)NCc1cccs1`, the B-score result is “inactive”.

As to `CCOc1ccc(CN(Cc2ccco2)S(=O)(=O)c2ccc(-n3cnnn3)c(OC)c2)cc1`, the B-score result was “inactive”.

In the case of `COc1ccc(C(=O)C2CCCN(Cc3ccc4nonc4c3)C2)c(C)c1` (configuration not stated), the B-score result was “inactive”.

Regarding `COCCN1C(=O)C(=O)/C(=C(/O)c2ccc(S(=O)(=O)N3CCOCC3)cc2)C1c1ccc(O)c(OC)c1` (configuration not stated), the B-score entry is “inactive”.

In the case of `O=[N+]([O-])c1cc(Br)c(O)c(/C=N/Nc2nc3ccccc3s2)c1`, the B-score was 12 (active).

In the case of `CCCN(CC1COc2ccccc2O1)C(=S)Nc1ccc(C)cc1` (configuration not stated), the B-score entry is “inactive”.

`COc1ccc(C(CNC(=O)c2ccc(S(=O)(=O)Nc3ccccc3C)cc2)N2CCOCC2)cc1` (configuration not stated): the B-score entry is “inactive”.

On to `CCC1Sc2ccc(S(=O)(=O)CCC(=O)NCc3cccs3)cc2NC1=O` (configuration not stated), for which the B-score entry is “inactive”.

Take `O=C(N/N=C/c1cc2c(cc1Br)OCO2)C1COc2ccccc2O1` (configuration not stated): the B-score result was “inactive”.

Turning to `C=CCOC(=O)C1=C(C)NC(SCC(=O)OCC)=C(C#N)C1c1ccc(C)cc1` (configuration not stated), the B-score is 6 (active).

In the case of `C[n+]1ccc(/C=C/c2c[nH]c3ccccc23)cc1`, the B-score was 13 (active).

`COc1ccc(CCNC(=O)c2ccccc2OCc2ccccc2)cc1`: the B-score result was “inactive”.

Take `Cc1c(C(=O)NCCCc2ccccc2)cccc1[N+](=O)[O-]`: the B-score result was “inactive”.

`CCc1ccccc1NC(=O)/C(=C/c1ccccc1)c1ccccc1`: the B-score result was “inactive”.

For `c1ccc(-c2ccc3c(c2)NC(C2Nc4cc(-c5ccccc5)ccc4O2)O3)cc1` (configuration not stated), the B-score result was “inactive”.

Take `Cc1nc(N2CCOCC2)c2c(C)c(C(=O)Nc3ccc(C(F)(F)F)cc3)sc2n1`: the B-score result was “inactive”.

`CC(=O)c1cc2c(cc1NC(=O)Cn1nc(-c3ccc(F)cc3)ccc1=O)OCO2`: the B-score result was “inactive”.

Consider `Cc1cc(C)c(NC(=S)N2CCCC2C(=O)O)c(C)c1` (configuration not stated), for which the B-score entry is “inactive”.

In the case of `Fc1cccc(Cl)c1CSc1ccc(-c2ccco2)nn1`, the B-score entry was “inactive”.

Regarding `CCOC(=O)c1cccc(NC(=O)C2CCCN(S(=O)(=O)c3cnc[nH]3)C2)c1` (configuration not stated), the B-score entry is “inactive”.

As to `CC(=O)NCCC(=O)Nc1nc(-c2ccc3c(c2)OCCO3)cs1`, the B-score entry is “inactive”.

With `OCCC1CN(Cc2cccc(O)c2)CCN1CCc1ccccc1` (configuration not stated), the B-score entry is “inactive”.

For the compound `COC(=O)C[n+]1cccc2ccccc21`, the B-score is 8 (active).

On to `COc1ccc(OC)c(C(=O)NC(CC(N)=O)c2ccc(N3CCC(N4CCCCC4)CC3)c([N+](=O)[O-])c2)c1` (configuration not stated), for which the B-score entry is “inactive”.

On to `O=C(O)c1ccc(N/N=C/c2cn(-c3ccccc3)nc2-c2cccs2)cc1`, for which the B-score entry is “inactive”.

In the case of `Cc1cc(C(C)(C)C)oc1C(=O)N(CC(=O)NC1CCCC1)Cc1ccc(Cl)cc1`, the B-score entry is “inactive”.

Regarding `COc1ccccc1N1CCN(c2ncnc3sc(C)c(-c4ccccc4)c23)CC1`, the B-score was 9 (active).

Consider `CC(/C=C/c1ccco1)=N/NC(=O)C1COc2ccccc2O1` (configuration not stated), for which the B-score entry was “inactive”.

In the case of `C=CCn1nc(-c2ccccc2)c2c(C)onc2c1=O`, the B-score result is “inactive”.

For the compound `Cc1ccc(OCCCCc2c(C)n[nH]c2C)cc1`, the B-score entry is “inactive”.

As to `Cc1ccc(-n2ncc3c2CCCC3NC(=O)c2cnccn2)cc1C` (configuration not stated), the B-score entry is “inactive”.

As for `CC1Cc2ccccc2N1S(=O)(=O)c1ccc(Cl)nc1` (configuration not stated), the B-score entry was “inactive”.

As to `COc1ccccc1N1CCN(c2ccc([N+](=O)[O-])nc2)CC1`, the B-score entry was “inactive”.

Regarding `CCOC(=O)c1cnc(COc2ccccc2Cl)[nH]c1=O`, the B-score result was “inactive”.

With `Cc1nc(-c2ccc(Cl)cc2)sc1C1(C)CC(c2ccc(Br)cc2)=NO1` (configuration not stated), the B-score entry is “inactive”.

Consider `Cc1noc(C)c1CSCC(=O)Nc1ccc(Br)cc1Cl`, for which the B-score result was “inactive”.

Turning to `Cc1c(OC(C)C(=O)NCC2CCC(C(=O)O)CC2)ccc2c1oc(=O)c1ccccc12` (configuration not stated), the B-score entry was “inactive”.

Regarding `CCc1ccc(N(CC(=O)Nc2sc3c(c2C(=O)OC)CCCC3)S(C)(=O)=O)cc1`, the B-score entry is “inactive”.

On to `COC(=O)CN1C(=O)[C@H]2[C@@H](/C=C/c3ccccc3)N3C(=O)CN(Cc4ccccc4)C(=O)[C@@]3(Cc3ccccc3)[C@H]2C1=O`, for which the B-score result was “inactive”.

Regarding `COc1ccc(-c2cc(C(F)(F)F)nc(S(C)(=O)=O)n2)cc1OC`, the B-score is 7 (active).

As to `CC(NC(=O)COC(=O)c1ccc2c(c1)OCO2)c1ccccc1` (configuration not stated), the B-score entry was “inactive”.

Consider `CS(=O)(=O)N(CC(=O)Nc1ccc(F)cc1)C1CCCCC1`, for which the B-score entry was “inactive”.

`Cc1nc(NC(=O)C2CCCCC2)sc1C`: the B-score entry is “inactive”.

On to `NS(=O)(=O)c1ccc(CCNC(=S)Nc2ccc(S(N)(=O)=O)cc2)cc1`, for which the B-score entry was “inactive”.

Consider `CCOc1ccc(OCCSc2nc3ccccc3n2CC(=O)O)cc1`, for which the B-score result was “inactive”.

For `CCOC(=O)C1CCN(Cc2nnc(-c3cccc(Br)c3)o2)CC1`, the B-score entry was “inactive”.

For the compound `CC(C)N(C(=O)Cn1cc(S(=O)(=O)CC(=O)N2CCOCC2)c2ccccc21)C(C)C`, the B-score result was “inactive”.

For `COc1ccc(N2CCN(C(=O)c3cn(C)c4ccc(S(=O)(=O)N5CCOCC5)cc4c3=O)CC2)cc1`, the B-score result was “inactive”.

Turning to `NS(=O)(=O)c1ccc(NC(=S)NC(=O)c2cccc(Br)c2)cc1`, the B-score result is “inactive”.

As for `Cc1nc2ccccc2cc1OCc1ccc(F)cc1`, the B-score was 11 (active).

As to `O=C(Nc1nnc(S(=O)(=O)N2CCOCC2)s1)c1cccc(Br)c1`, the B-score entry was “inactive”.

`COc1ccc(C)cc1NC(=O)C(Sc1ccccc1)c1ccccc1` (configuration not stated): the B-score was 6 (active).

In the case of `Cc1nc(N2CCN(c3ccccn3)CC2)c2c(C)c(C(=O)Nc3ccc(F)c(Cl)c3)sc2n1`, the B-score is 13 (active).

For the compound `COc1ccc(Nc2ncnc3sc(C)cc23)cc1`, the B-score result is “inactive”.

Consider `C=CCN1CN(S(=O)(=O)c2ccc(OC)cc2)c2nc3ccccc3nc21`, for which the B-score entry is “inactive”.

As for `Cc1cc(C)cc(NC(=S)NCc2ccc(F)cc2)c1`, the B-score result was “inactive”.

As for `O=C(NCC(F)(F)F)Nc1nnc(C(F)(F)F)s1`, the B-score was 6 (active).

With `O=C(O)c1cnn2c(C(F)(F)F)cc(-c3ccccc3)nc12`, the B-score entry is “inactive”.

With `C=CCSc1nc(N)cc(=O)[nH]1`, the B-score result was “inactive”.
